Records with an inconclusive call do not appear. A call without a number means that no potency is given here. Where a structure was tested more than once in an assay, its records may differ in their call. Calls of active or inactive are those of the source. The call rests on the fitted dose curve; in most records, active means well fitted cell-killing curve with a large enough effect in the repeat runs; inconclusive means weak or mixed curves, or effect the other way; inactive means flat fitted curve, though single readings scatter.
Potency means the concentration at half of the fitted maximal effect.

This assay in a line: Human pregnane X receptor (PXR) small molecule agonists, qHTS cell viability counter screen (AID 1346977). Further: nearly all actives have a fitted effect of over 50% in size. The conditions noted are these: PXR-Luc HepG2 viability, CellTiter-Fluor, 24 h; series mostly up to 92.4 µM; activity change, negative = cytotoxicity: at the top concentration. The source says:
U.S. Tox21 Program National Center for Advancing Translational Sciences [NCATS] NIH Chemical Genomics Center [NCGC] U.S. Environmental Protection Agency [EPA] National Institutes of Environmental Health Sciences [NIEHS] National Toxicology Program [NTP] U.S. Food and Drug Administration [FDA] Tox21 Assay Overview: The human pregnane X receptor (hPXR) regulates the expression of several drug metabolizing enzymes and induction of these proteins is a major mechanism for developing drug resistance in cancer. One such key enzyme catalyzing the drug metabolism is cytochrome P450 3A4 (CYP3A4). Changes in CYP3A4 expression affect drug metabolism, thereby reducing the therapeutic efficacy and altering toxicological response to a drug and which finally causes adverse drug interaction. To screen Tox21 libraries for compounds that activate hPXR-mediated CYP3A4 gene expression, PXR-Luc HepG2 cells were used. Also cytotoxicity of the compounds was tested in parallel by measuring the cell viability using CellTiter-Fluor assay system in the same wells.
Tox21 Assay Protocol Summary: PXR-Luc HepG2 cells were dispensed at 2,000 per well in 5uL of assay medium containing 5% charcoal-stripped FBS into white solid bottom 1536-well plates (Corning Life Sciences, Corning, NY) using a Multidrop Combi (Thermo Scientific, Waltham, MA) dispenser. The assay plates were incubated at 37 C and 5% CO2 for 5hr, and then 23nL of compounds dissolved in DMSO and positive control were transferred using a Pintool station (Wako, San Diego, CA). The assay plates were incubated at 37C and 5% CO2 for 24hr. For cytotoxicity read, after 23hr incubation at 37C, 1uL CellTiter-Fluor reagent (Promega Corporation, Madison, WI) was added to each well of the assay plates using Flying Reagent Dispenser (FRD, Aurora Discovery, San Diego, CA). After 1hr incubation at 37C and 5% CO2, the fluorescence signal was quantified using a ViewLux plate reader (PerkinElmer, Shelton, CT).
Background: Quantitative high-throughput screening tests each substance at several concentrations.
In the case of `CC(C#N)CCC#N` (stereo not given), the Potency entry was “inactive”.

Consider `COC(=O)c1ccccc1C(=O)OC`, for which the Potency result was “inactive”. For `CNC(=O)Oc1ccccc1OC(C)C`, the Potency entry was “inactive”. In the case of `c1ccc(OP(Oc2ccccc2)Oc2ccccc2)cc1`, the Potency entry is “inactive”.

`Cc1cccc([N+](=O)[O-])c1`: the Potency result was “inactive”. On to `Clc1cccc(Cl)c1Cl`, for which the Potency entry was “inactive”. The same measure, in the same setting: the result for `O=c1ccc(=O)[nH][nH]1` reads “inactive”; that for `CCCCCCCCCCCC#N`, “inactive”; that for `CC(NC(C)(C)C)C(=O)c1cccc(Cl)c1` (stereo not given), “inactive”. For the molecule `Cc1ccccc1O`, the Potency entry was “inactive”. Same read-out and setting: then `CCN(CC)CCO`, with “inactive”. Same read-out and setting: the result for `Cc1cc(-c2cc(C)c(N)c(C)c2)cc(C)c1N` reads “inactive”. Take `Nc1c(Cl)c(Cl)nc(C(=O)O)c1Cl`: the Potency entry is “inactive”. On the same count and under the same terms, the result for `CON(C)C(=O)Nc1ccc(Cl)c(Cl)c1` reads “inactive”; that for `C#CC(C)(C)NC(=O)c1cc(Cl)cc(Cl)c1`, “inactive”. For `CC(Oc1ccc(Cl)cc1Cl)C(=O)O` (stereo not given), the Potency result was “inactive”. For the molecule `O=c1[nH]c2ccccc2c(=O)o1`, the Potency entry was “inactive”. On to `CCOP(OCC)OCC`, for which the Potency result was “inactive”. As to `C=CC(N)=O`, the Potency result was “inactive”.

For the molecule `COP(N)(=O)SC` (stereo not given), the Potency result was “inactive”.

Turning to `NCC(O)c1ccc(O)cc1` (stereo not given), the Potency entry was “inactive”. With `CCCCN(CCCC)SN(C)C(=O)Oc1cccc2c1OC(C)(C)C2`, the “activity change, negative = cytotoxicity” value was 1.17% (inactive). Consider `Oc1ccccc1Cl`, for which the Potency entry was “inactive”.

Take `[N-]=[N+]=[N-]`: the Potency result was “inactive”. Regarding `CCOP(=S)(OCC)SCCSCC`, the Potency result was “inactive”. Turning to `C=CCO`, the Potency result is “inactive”. For `C1CC2OC2CC1C1CO1` (stereo not given), the Potency result was “inactive”. Consider `O=[N+]([O-])c1ccc(Oc2ccc(Cl)cc2Cl)cc1`, for which the Potency result was “inactive”. Take `OC(O)C(Cl)(Cl)Cl`: the Potency entry was “inactive”. Same read-out and setting: the result for `CCC(C)(CC)c1cc(NC(=O)c2c(OC)cccc2OC)on1` reads “inactive”; that for `CN(C)N=O`, “inactive”.

In the case of `ClCCBr`, the Potency result is “inactive”.

In the case of `O=[N+]([O-])c1ccc([As](=O)(O)O)cc1`, the Potency entry was “inactive”. Same read-out and setting: then `CCNc1nc(NC(C)(C)C)nc(SC)n1`, with “inactive”. In the case of `CC(C)(C)OOC(C)(C)C`, the Potency result is “inactive”. Take `Clc1ccc(Cl)cc1`: the Potency is 2.17 µM (active) and inactive.

Regarding `CCOP(=S)(OCC)Oc1cnc2ccccc2n1`, the Potency entry was “inactive”. As for `Cc1ccc(N)cc1N`, the Potency entry is “inactive”.

Turning to `CC1OC(C)OC(C)O1` (stereo not given), the Potency result is “inactive”.

Turning to `BrCCBr`, the Potency entry is “inactive”.

The record behind these values is PubChem BioAssay (Tox21).
